# Compounds with a hit are over-represented: about 0.5% of the library has one in this group of screens.
# Tat export inh: E. coli Tat export inhibitors, primary screen, MC4100, TorA-mCherry reporter, fluorescence, single point; inhibition, % at 10 µM; 340,000 tested, 0.036% active; AID 488895, 2010;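 active = mean replicate inhibition at least 50% and at least half of replicates individually reaching 50%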;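 also: exported cargo escapes ClpAP degradation while cytoplasmic cargo is degraded and loses fluorescence; 0% = median of neutral control wells and 100% = median of NaSCN control wells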
# E coli growth-1: E. coli V3065 growth inhibition, primary screen, counter-screen for AddAB inhibitor project, absorbance, OD600. 18 h. inhibition, % at 11.9 µM. 330,000 tested, 0.27% active;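 active = inhibition above the campaign's mean inhibition across all tested compounds plus 3 SD, cut at about 9.9% in these data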;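 also: uninfected addAB+ strain grown without phage in ampicillin broth; 0% = DMSO wells and 100% = ciprofloxacin 0.95 µg/ml wells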
# E coli growth-2: E. coli growth inhibition, primary screen, OD600; 330,000 tested, 0.21% active; OD600 absorbance (no concentration beside the values); AID 1053175, 2014; Escherichia coli growth, 23 h; stronger effect = lower value;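 active = OD600 absorbance below the run mean of sample wells minus 3.6 SD, in any replicate, cut at about 0.56 in these data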
# AddAB inh: growth inhibition of E. coli expressing H. pylori AddAB, primary screen, AddAB inhibitor project, absorbance. inhibition, % at 11.9 µM. 330,000 tested, 0.29% active; in the data active = inhibition above about 12%;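 also: 0% = vehicle wells of infected cells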
# phage Ecoli inh: growth loss of phage-infected E. coli, primary screen, RecBCD inhibitor project, absorbance, with phage, HTS; inhibition, % at 11.9 µM; 360,000 tested, 0.26% active; in the data active = inhibition above about 11%
# AddAB confirm: growth loss of phage-infected E. coli expressing H. pylori AddAB, confirmation, AddAB inhibitor project, absorbance, E. coli V3065, T4 phage, triplicate; 880 tested, 64% active; shares compounds with AddAB inh; inhibition, % at 11.9 µM; OD; T4 phage with gene 2 nonsense mutations; AID 488942, 2010;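 active = mean inhibition above a set limit taken from the earlier primary screen, cut at about 13% in these data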;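 also: higher means less bacterial growth since AddAB block lets phage replicate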
# RecBCD counter: growth loss of RecBCD+ E. coli with mutant T4 phage, counter-screen for AddAB inhibitor project, absorbance, V66 E. coli. shares compounds with AddAB inh. OD growth. inhibition, % at 11.9 µM. 880 tested, 73% active;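 active = mean inhibition above the mean of solvent-only control wells plus 3 SD, cut at about 4% in these data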;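 also: optical density read after an 18 h incubation at 37 °C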
# bact viab count: bacterial viability inhibition counter-screen, confirmation, counter-screen for AddAB inhibitor project, absorbance; shares compounds with AddAB inh; absorbance (AddAB counterscreen); inhibition, % at 11.9 µM; 880 tested, 35% active; in the data active = inhibition above about 25%
# An asterisk follows results filed as active; · = no result shown.
SMILES,Tat export inh,E coli growth-1,E coli growth-2,AddAB inh,phage Ecoli inh,AddAB confirm,RecBCD counter,bact viab count
Cc1ccc(N2CC(NS(=O)(=O)c3cccs3)CC2=O)cc1 (stereo unspecified),-1.3,98.1*,0.634,98.3*,4.3,0.1,2.1,2.7
Cc1noc(NS(=O)(=O)c2ccc(NC(=O)C(F)(F)F)cc2)c1C,-12.2,9.4,0.698,15.1*,2.7,-1.5,2.9,2.1
O=C(NC(c1ccccc1)c1c(O)ccc2ccccc12)c1ccccc1Cl (stereo unspecified),6.2,0.5,0.724,2.7,3.9,·,·,·
O=C(NC(c1ccc(Cl)cc1)c1c(O)ccc2ccccc12)c1ccccc1 (stereo unspecified),3.4,2.3,0.669,13.7*,7.5,1.0,2.3,-1.5
CCCCCC(=O)NCc1c(C(F)(F)F)nn(C)c1N1CCOCC1,0.4,96.8*,0.715,97.6*,0.5,-3.2,0.8,-0.4
O=C(/C=C1\C(=O)Nc2ccccc21)/C=C1\C(=O)Nc2ccccc21,2.1,·,0.509*,·,-0.7,·,·,·
Cc1ccc(NC(=O)NNC(=O)c2cc3ccccc3cc2O)cc1C,-0.3,4.8,0.671,8.8,6.7,·,·,·
O=C(Nc1nnc(-c2ccco2)o1)c1cccc(Cl)c1,-6.4,-0.5,0.693,14.9*,-4.3,0.3,-2.2,-3.6
CCCOc1ccc(C(=O)NC(=S)N2CCN(c3ncc4c(=O)c(C(=O)O)cn(CC)c4n3)CC2)cc1,·,·,·,·,3.0,·,·,·
Cn1c(=NNC(=O)c2ccccc2Br)sc2ccccc21,·,·,0.664,·,·,·,·,·
CC(C)N1C(=O)C2C(c3ccccc3O)NC(C)(C(=O)O)C2C1=O (stereo unspecified),12.6,2.8,0.739,15.1*,1.2,0.4,0.6,-1.9
O=C(NCc1nc2ccccc2[nH]1)c1ccc(Cl)c(S(=O)(=O)N2CCCC2)c1,-2.9,4.7,0.648,15.9*,10.3,6.5,4.0*,3.3
CCCNC(=O)c1cccc(Cn2cc(Br)c([N+](=O)[O-])n2)c1,7.0,11.2*,0.678,15.3*,6.1,30.9*,3.4,32.0*
CC(C)CC1(C(=O)O)NC(c2ccccc2O)C2C(=O)N(C(C)C)C(=O)C21 (stereo unspecified),1.2,-2.0,0.776,0.3,2.7,·,·,·
Cc1nc(NN=Cc2ccccn2)sc1C,·,·,0.647,·,·,·,·,·
O=C(COC(=O)C1CCN(S(=O)(=O)c2ccc3c(c2)OCCO3)CC1)NC1CCS(=O)(=O)C1 (stereo unspecified),-3.1,9.8*,0.678,26.0*,0.2,-5.7,-2.3,-5.2
O=C(NNC(=O)C1CCN(S(=O)(=O)c2ccccc2C(F)(F)F)CC1)c1ccccc1O,-24.0,9.6,0.685,13.6*,8.8,13.2*,8.8*,11.1
Cn1cc(C=C(C(=O)O)C(C(=O)O)=C2CCCCC2)c2ccccc21,·,·,0.716,·,·,·,·,·
CCOC(=O)C1C2COc3ccccc3C2N2C(=O)c3c(C)cc(C)cc3NC(=O)[C@@]12C (stereo partly specified),·,·,0.69,·,·,·,·,·
O=C1Nc2ccccc2/C1=C\C(=O)c1ccccc1,1.6,-2.9,0.65,2.2,0.2,·,·,·
C#CCNC(=O)C1=CC(c2coc3ccccc3c2=O)C(CCCO)C(OCC)O1 (stereo unspecified),·,·,0.689,·,·,·,·,·
CC(=O)c1c(C)n([O-])c2ccc(C)cc2[n+]1=O,13.2,24.1*,0.43*,23.2*,5.9,68.3*,8.3*,53.2*
O=C1C2CCCN2C(c2ccccc2)N1c1cccc(Cl)c1 (stereo unspecified),1.6,1.4,0.653,118.7*,1.7,-3.5,0.2,-3.4
CCn1cc(C(=O)O)c(=O)c2cnc(N3CCN(C(=S)Nc4ccccc4)CC3)nc21,-2.7,49.7*,0.444*,98.0*,1.4,4.9,0.9,1.2
CC(=Cc1ccc(C(=O)O)cc1)c1ccc2c(c1)C(C)(C)CCC2(C)C,·,·,0.717,·,·,·,·,·
SMILES,Tat export inh,E coli growth-1,E coli growth-2,AddAB inh,phage Ecoli inh,AddAB confirm,RecBCD counter,bact viab count
O=C(Nc1cccc(NC(=O)c2ccc([N+](=O)[O-])o2)c1)c1ccco1,-30.4,17.2*,0.46*,24.1*,10.0,98.6*,10.0*,30.2*
C=CCCCCCCCCC(=O)N1CCN(c2cc3c(cc2F)c(=O)c(C(=O)O)cn3CC)CC1,7.8,35.3*,0.304*,41.2*,3.4,98.1*,4.0*,71.6*
C=CCOc1c(C=NNC(N)=O)cccc1OC,·,·,0.648,·,·,·,·,·
CCOC(=O)N1CCN(C(=O)CCCn2c(=S)[nH]c3ccsc3c2=O)CC1,-6.7,24.5*,0.71,25.1*,-0.9,-5.5,-1.4,-4.8
CC(=O)Oc1cc2cccc(OC(C)=O)c(=O)c2c(OC(C)=O)c1OC(C)=O,0.1,13.7*,0.644,18.0*,·,25.2*,19.4*,14.6
O=C1CCCC2=C1C(c1ccc(Cl)cc1)C1C(=O)c3ccccc3C1=N2 (stereo unspecified),-1.3,-3.4,0.662,0.7,0.1,·,·,·
COc1ccc(NC(=O)N(C)CC2Oc3ccc(NC(=O)NC4CCCCC4)cc3C(=O)N(C(C)CO)CC2C)cc1 (stereo unspecified),·,·,0.71,·,·,·,·,·
CC=CC=CC(=O)Nc1cccc(C2=NOC3(C2)CC(C(N)=O)N(C(=O)c2ccc(Cl)cc2)C3)c1 (stereo unspecified),·,·,0.663,·,·,·,·,·
COc1cccc(C=NNC(=O)CN(C2=NS(=O)(=O)c3ccccc32)c2ccccc2)c1,·,·,0.708,·,·,·,·,·
Cc1ccc(-c2oc3ccccc3c(=O)c2O)cc1,6.0,12.6*,0.718,13.5*,4.2,14.3*,13.7*,10.2
CCCC(=O)Nc1ccc(C(=O)N/N=C/c2ccc([N+](=O)[O-])o2)cc1,-20.6,21.7*,·,18.0*,10.2,100.0*,12.5*,28.3*
CCn1cc(C(=O)N[C@@H](C)C(=O)OC)c(=O)c2cc3c(cc21)OCO3,0.5,7.8,0.0835*,5.4,1.4,·,·,·
O=C(NCCSc1c[nH]c2ccccc12)c1ccco1,-8.9,27.1*,0.712,81.3*,1.9,-1.1,1.6,1.0
Cc1cc(C)nc(SCc2ccc(C(=O)N/N=C/c3cccc(O)c3O)cc2)n1,7.7,6.9,·,12.4*,4.9,-0.5,5.0*,-2.9
[O-][n+]1cccc2c(Br)cc(Br)c(O)c21,-7.5,39.9*,0.237*,39.5*,43.4*,37.5*,46.6*,40.6*
CC1COC(=O)C(Cc2ccc(F)cc2)CCC=CCC(CC(=O)NC(CO)Cc2ccccc2)C(=O)N1 (stereo unspecified),·,·,0.706,·,·,·,·,·
O=C(CN(Cc1ccccc1Cl)C(=O)CNS(=O)(=O)c1ccc(F)cc1)NCC1CCCO1 (stereo unspecified),52.7*,0.7,0.655,-1.1,1.2,·,·,·

# Screens (PubChem BioAssay)
